# In PubChem BioAssay (EPA / NIEHS):
# Records with an inconclusive call do not appear. Calls of active or inactive are those of the source. Rule for the calls: active = hit-call score of the fitted dose curve at least 0.9, where 1 is the maximum; inconclusive = response in the unintended direction; inactive = score below 0.9.
# Target: Oxysterols receptor LXR-alpha (Homo sapiens) (UniProt Q13133)
# Test: ATG_LXRa_TRANS: Attagene TRANS-FACTORIAL HepG2 Assay for human Liver X Receptor alpha (LXRa) (AID 2282980)
# Settings: HepG2 Attagene TRANS reporter, LXRa transactivation
# Protocol: ATG_TRANS is a cell-based, multiplexed-readout assay that uses HepG2, a human liver cell line, with measurements taken at 24 hours after chemical dosing in a 24-well plate.ATG_LXRa_TRANS is one of 30 assay component(s) measured or calculated from the ATG_TRANS assay. It is designed to make measurements of mRNA induction, a form of inducible reporter, as detected with fluorescence intensity signals by Reverse transcription polymerase chain reaction (RT-PCR) and Capillary electrophoresis technology.Data from the assay component ATG_LXRa_TRANS was analyzed into 1 assay endpoint. This assay endpoint, ATG_LXRa_TRANS, was analyzed in the positive analysis fitting direction relative to DMSO as the negative control and baseline of activity. Using a type of inducible reporter, measures of mRNA for gain-of-signal activity can be used to understand the reporter gene at the transcription factor-level as they relate to the gene NR1H3. Furthermore, this assay endpoint can be referred to as a primary readout, because this assay has produced multiple assay endpoints where this one serves a reporter gene function. To generalize the intended target to other relatable targets, this assay endpoint is annotated to the nuclear receptor intended target family, where the subfamily is non-steroidal.
# Human liver HepG2 cells are transiently transfected with multiple reporter transcription units (MRTUs) in 6-well plates using FuGene 6 reagent (Roche; 3 ml FuGene/1 mg DNA). The MRTU constructs are regulated by a cis-regulating element (promoter). […] A major difference between the CIS and TRANS system is that in CIS activities of endogenous TFs are measured, whereas the TRANS assay evaluates changes in activities of exogenous, chimeric NR-Gal4 proteins. […] At the end of 24 hour incubation, total RNA was isolated using TriZol reagent (Invitrogen). The isolated RNA is then reverse-transcribed using oligo(dT) primer and Mo-MLV reverse transcriptase (Invitrogen) with DNAse I (Ambion) treatment for 30 min. The one-tenth of the produced cDNA was amplified by PCR using Taq DNA polymerase (Invitrogen) and two reporter sequence-specific primers. The PCR products were fluorescently labeled by primer extension with 6-arboxyfluorescein (6-FAM) 5'-labeled reporter sequence-specific primer (2 min at 95 C, 20 s at 68 C and 10 min at 72 C) and these products were digested with 5U of HpaI (New England Biolabs) for 2h at 37 C. The fragments were purified using Qiaquick PCR columns (Qiagen), analyzed on an ABI 3130xL genetic analyzer (Applied Biosystems) with peak positions identified by using a set of X-rhodamine (ROX)-labeled MapMarker1000 molecular weight standards (BioVentures). The raw capillary electrophoresis data was processed using Attagraph software (Attagene).
# Chain of Oxysterols receptor LXR-alpha (Homo sapiens) (Q13133 whole entry, looked up): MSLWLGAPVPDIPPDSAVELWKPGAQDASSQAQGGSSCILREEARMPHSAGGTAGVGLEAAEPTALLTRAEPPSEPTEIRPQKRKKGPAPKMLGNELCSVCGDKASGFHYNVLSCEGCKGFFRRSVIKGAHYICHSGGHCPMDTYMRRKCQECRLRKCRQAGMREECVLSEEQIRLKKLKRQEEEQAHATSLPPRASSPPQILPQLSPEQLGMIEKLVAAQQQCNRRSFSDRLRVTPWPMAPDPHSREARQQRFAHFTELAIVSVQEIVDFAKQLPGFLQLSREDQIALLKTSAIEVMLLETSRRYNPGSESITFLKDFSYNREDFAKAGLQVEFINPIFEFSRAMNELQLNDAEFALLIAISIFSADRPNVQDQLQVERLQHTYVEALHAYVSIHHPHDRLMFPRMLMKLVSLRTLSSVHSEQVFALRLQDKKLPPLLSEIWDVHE
Structure (SMILES),outcome,AC50
CCCCOC(=O)c1ccccc1C(=O)O,inactive,–
CC(C)=CC1C(C(=O)OCN2C(=O)C3=C(CCCC3)C2=O)C1(C)C (stereo not given),inactive,–
CN(C)NC(=O)CCC(=O)O,inactive,–
COP(=O)(NC(C)=O)SC (stereo not given),inactive,–
CCNc1nc(Cl)nc(NC(C)(C)C#N)n1,inactive,–
CCC(=O)Nc1ccc(Cl)c(Cl)c1,inactive,–
COc1ccc(C(=CC(=O)N2CCOCC2)c2ccc(Cl)cc2)cc1OC,inactive,–
CCCSP(=O)(OCC)SCCC,inactive,–
CCOC(=O)CC(SP(=O)(OC)OC)C(=O)OCC (stereo not given),inactive,–
CCOP(=S)(Oc1cnc(C(C)(C)C)nc1)OC(C)C (stereo not given),–,9.2 µM (active)
O=[N+]([O-])c1cc(C(F)(F)F)c(Cl)c([N+](=O)[O-])c1Nc1ncc(C(F)(F)F)cc1Cl,inactive,–
CC(COc1ccc(Oc2ccccc2)cc1)Oc1ccccn1 (stereo not given),inactive,–
Cc1cc(C2CC2)nc(Nc2ccccc2)n1,inactive,–
C[Si](Cn1cncn1)(c1ccc(F)cc1)c1ccc(F)cc1,inactive,–
CN(C)[C@@H]1C(=O)C(C(N)=O)=C(O)[C@@]2(O)C(=O)C3=C(O)c4c(O)cccc4[C@@](C)(O)[C@H]3[C@H](O)[C@@H]12,inactive,–
CCOP(=S)(OCC)Oc1ccc2c(C)c(Cl)c(=O)oc2c1,inactive,–
Nc1c(Cl)cc([N+](=O)[O-])cc1Cl,inactive,–
CSc1nc(NC(C)C)nc(NC(C)C)n1,inactive,–
CC(C1CC1)C(O)(Cn1cncn1)c1ccc(Cl)cc1 (stereo not given),inactive,–
COc1cc(OC)nc(Sc2cccc(Cl)c2C(=O)O)n1,inactive,–

Structure (SMILES),outcome,AC50
CC(C)N(C(=O)SCC(Cl)=C(Cl)Cl)C(C)C,–,29.1 µM (active)
CCOP(=S)(OCC)OC(Cl)C(Cl)(Cl)Cl (stereo not given),inactive,–
Nc1nc(N)nc(NC2CC2)n1,inactive,–
CC(=NC#N)N(C)Cc1ccc(Cl)nc1,inactive,–
CCc1cnc(C2=NC(C)(C(C)C)C(=O)N2)c(C(=O)O)c1 (stereo not given),inactive,–
CCc1cccc(CC)c1N(COC)C(=O)CCl,inactive,–
CSC1=N[C@@](C)(c2ccccc2)C(=O)N1Nc1ccccc1,inactive,–
CCCCN(CC)c1c([N+](=O)[O-])cc(C(F)(F)F)cc1[N+](=O)[O-],inactive,–
CC1=NNC(=O)N(/N=C/c2cccnc2)C1,inactive,–
CCCSP(=O)(OCC)Oc1ccc(Br)cc1Cl (stereo not given),inactive,–
CC[C@H](C)[C@H]1O[C@]2(C=C[C@@H]1C)C[C@@H]1C[C@@H](C/C=C(\C)[C@@H](O[C@H]3C[C@H](OC)[C@@H](O[C@H]4C[C@H](OC)[C@@H](NC)[C@H](C)O4)[C@H](C)O3)[C@@H](C)/C=C/C=C3\CO[C@@H]4[C@H](O)C(C)=C[C@@H](C(=O)O1)[C@]34O)O2,inactive,–
S=C1NCCN1,inactive,–
CCOP(=S)(OCC)Oc1cc(C)nc(C(C)C)n1,inactive,–
C[N+]1(C)CCCCC1,inactive,–
CON=C(C(=O)OC)c1ccccc1CON=C(C)c1cccc(C(F)(F)F)c1,inactive,–
COP(=O)(OC)C(O)C(Cl)(Cl)Cl (stereo not given),inactive,–
CNc1cnn(-c2cccc(C(F)(F)F)c2)c(=O)c1Cl,inactive,–
CCC(=NOC/C=C/Cl)C1=C(O)CC(C2CCOCC2)CC1=O (stereo not given),inactive,–
CCOC(=O)COc1cc(-c2nn(C)c(OC(F)F)c2Cl)c(F)cc1Cl,inactive,–
Cc1nn(-c2cc(NS(C)(=O)=O)c(Cl)cc2Cl)c(=O)n1C(F)F,inactive,–
